What was measured:
Conditions in all cases: concentration: 1 μM, replicates: in singlicate; n = 1
ABL2 = test system: ABL2
ACVR1B = test system: ACVR1B
ACVR1 = test system: ACVR1
ACVR2A = test system: ACVR2A
ACVR2B = test system: ACVR2B
ACVRL1 = test system: ACVRL1
ADCK3 = test system: T1, ADCK3
T1 construct: gene CABC1

ADCK4 = test system: ADCK4
AKT1 = test system: AKT1
AKT2 = test system: AKT2
AKT3 = test system: AKT3
ALK = test system: ALK
AMPK-alpha1 = test system: T2, AMPK-alpha1
T2 construct: gene PRKAA1

AMPK-alpha2 = test system: T3, AMPK-alpha2
T3 construct: gene PRKAA2

ANKK1 = test system: ANKK1
ARK5 = test system: T4, ARK5
T4 construct: gene NUAK1

ASK1 = test system: T5, ASK1
T5 construct: gene MAP3K5

ASK2 = test system: T6, ASK2
T6 construct: gene MAP3K6

AURKA = test system: AURKA
AURKB = test system: AURKB
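Note: KINOMEscan kinase panel screen.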

SMILES | %Inh (ABL2) | %Inh (ACVR1B) | %Inh (ACVR1) | %Inh (ACVR2A) | %Inh (ACVR2B) | %Inh (ACVRL1) | %Inh (ADCK3) | %Inh (ADCK4) | %Inh (AKT1) | %Inh (AKT2) | %Inh (AKT3) | %Inh (ALK) | %Inh (AMPK-alpha1) | %Inh (AMPK-alpha2) | %Inh (ANKK1) | %Inh (ARK5) | %Inh (ASK1) | %Inh (ASK2) | %Inh (AURKA) | %Inh (AURKB)
c1ccc(-c2ccc3c(-c4ccnc(Nc5ccc6c(c5)OCCO6)n4)cnn3n2)cc1 [GW818941] | 12% | 0% | 24% | 32% | 11% | 13% | 0% | 9% | 0% | 10% | 18% | 0% | 19% | 25% | 4% | 15% | 7% | 0% | 0% | 0%
Clc1cccc(-c2nc(Nc3ccncc3)c3ccccc3n2)c1 [GW873004] | 28% | 72% | 0% | 25% | 15% | 9% | 30% | 20% | 11% | 0% | 1% | 33% | 30% | 9% | 0% | 0% | 13% | 0% | 0% | 17%
Fc1cccc(COc2ccc(Nc3ncnc4sc(-c5ccc[nH]5)cc34)cc2Cl)c1 [GW707818] | 0% | 2% | 9% | 5% | 16% | 4% | 1% | 24% | 0% | 7% | 0% | 0% | 10% | 36% | 12% | 6% | 21% | 0% | 6% | 0%
O=C(Nc1n[nH]c2nc(-c3ccco3)c(Br)cc12)c1ccc(CN2CCCC2)cc1.O=C(O)[C@H](O)[C@@H](O)C(=O)O [SB-742352] | 0% | 0% | 24% | 0% | 0% | 0% | 0% | 0% | 0% | 0% | 8% | 0% | 0% | 8% | 0% | 0% | 0% | 0% | 0% | 0%
Fc1cccc(COc2ccc(Nc3ncnc4cc[nH]c34)cc2Cl)c1 | 10% | 12% | 19% | 0% | 3% | 16% | 1% | 17% | 0% | 0% | 0% | 0% | 4% | 0% | 40% | 11% | 11% | 0% | 16% | 24%

— paper PMC5540273 (PLoS ONE, 2017)
